Bioassay records: PubChem, National Center for Advancing Translational Sciences (NCATS)
Most compounds without a hit are left out; they make up all but 19% or so of the library.
TDP1 cell noCPT – qHTS for Inhibitors of human tyrosyl-DNA phosphodiesterase 1 (TDP1): qHTS in cells in absence of CPT | actives 15% (n = 420,000) | AID 686978, 2013 | DT40 Tdp1-/- hTDP1 cells, no CPT, ATP luminescence, 48 h | Potency, µM (titrated, usually from 46.2 µM), without a hit: at the top dose activity change, negative = growth inhibition, most hits filed as inhibitors; further: nearly all actives have a fitted effect of over 55% in size
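Growth kinetics read by CellTiter-Glo luminescence after ≥48 hr at 37 °C. Cells: DT40 Tdp1-/- stably carrying human TDP1, 400 per well, compound exposure in the absence of CPT (DMSO vehicle).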
TDP1 cell CPT – growth inhibition of DT40 Tdp1-/-;hTDP1 cells with camptothecin (screen for TDP1 inhibitors); Potency, µM (highest dose often 46.2 µM), inactives show top-dose activity change, negative = growth inhibition, usual class: inhibitors; actives 12% (n = 420,000); chicken DT40 Tdp1-/-;hTDP1 cells + 20 nM CPT, ATP luminescence, 48 h; further: nearly all actives have a fitted effect of over 55% in size
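Chicken DT40 Tdp1-/- cells stably complemented with human TDP1 were seeded at 400 cells/well in medium containing 20 nM camptothecin, exposed to pin-transferred compounds, and grown at 37 °C for at least 48 hr. Viability was read as ATP luminescence.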
TDP1 inh – TDP1 (human) enzyme inhibition; recombinant TDP1, AlphaScreen DNA substrate cleavage; Potency, µM (titrated, usually from 130 µM), for the others: top-dose activity change, negative = inhibition, actives largely listed as inhibitors; actives 0.28% (n = 350,000); AID 485290; further: nearly all actives have a fitted effect of over 40% in size
Target sequence (Q9NUW8 whole entry, looked up): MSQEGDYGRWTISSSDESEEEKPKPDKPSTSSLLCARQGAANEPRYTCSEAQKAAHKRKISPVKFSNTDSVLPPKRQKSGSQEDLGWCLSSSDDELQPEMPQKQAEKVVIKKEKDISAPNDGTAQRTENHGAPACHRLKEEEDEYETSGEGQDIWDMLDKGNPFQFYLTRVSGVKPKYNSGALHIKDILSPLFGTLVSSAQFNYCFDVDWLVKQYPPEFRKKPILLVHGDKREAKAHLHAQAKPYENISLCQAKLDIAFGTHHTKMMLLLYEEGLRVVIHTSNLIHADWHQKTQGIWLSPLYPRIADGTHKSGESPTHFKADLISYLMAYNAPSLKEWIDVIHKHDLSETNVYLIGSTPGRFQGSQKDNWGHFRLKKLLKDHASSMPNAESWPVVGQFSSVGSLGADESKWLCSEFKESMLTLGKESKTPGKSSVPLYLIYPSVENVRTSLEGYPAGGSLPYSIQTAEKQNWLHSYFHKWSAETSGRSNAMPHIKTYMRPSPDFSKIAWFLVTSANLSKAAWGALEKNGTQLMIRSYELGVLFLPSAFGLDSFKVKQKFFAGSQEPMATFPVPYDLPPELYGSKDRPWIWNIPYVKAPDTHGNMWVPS
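Recombinant E. coli-expressed Tdp1 (1 nM) preincubated with compound 15 min at RT, then 5'-biotin/3'-phosphotyrosine-FITC DNA substrate (15 nM) added for 5 min. AlphaScreen beads (10 ug/ml) added, 10 min RT; tyrosine-FITC cleavage read as signal loss.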
RORgamma inh – ROR gamma (mouse) transcription inhibition. actives 5.4% (n = 310,000). Drosophila S2 Gal4-RORgamma UAS-luciferase reporter, 20 h. Potency, µM (titrated, usually from 53.6 µM), without a hit: at the highest dose activity change, negative = inhibition, hits mostly inhibitors; further: nearly all actives have a fitted effect of over 60% in size
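A Gal4/UAS one-hybrid system in insect cells: metallothionein-promoter Gal4–ROR gamma fusion plus Photinus luciferase reporter. Copper sulfate 700 uM final, 20 hr ambient incubation, luminescent detection after 10 min with reagent.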
VP16 counter – counter-screen for ROR gamma inhibitors: Gal4-VP16 reporter | Drosophila S2 Gal4-VP16 UAS-luciferase, luminescence, 20 h | Potency, µM (highest dose often 53.6 µM), for inactives: at the highest dose activity, negative = inhibition, hits mostly inhibitors | actives 3.5% (n = 310,000);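 further: Gal4-VP16 expression switched on by copper sulfate through the metallothionein promoter; nearly all actives have a fitted effect of over 50% in size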
* hit, by the source's call; u = inconclusive; x = no result given; [ ] = remark or other dose. The call rests on the fitted dose curve; in most records, active means well fitted curve in the direction sought with a large enough effect; inconclusive means small, poorly fitted or top-dose-only effect, or another doubt; inactive means no such curve, though single readings can be large; an effect the other way counts as inactive or inconclusive. On the % scale 0 is the no-effect control and ±100 the full control effect; potency means the concentration at half of the fitted maximal effect.

SMILES	TDP1 cell noCPT	TDP1 cell CPT	TDP1 inh	RORgamma inh	VP16 counter
Cn1ncc2c(Nc3ccccc3Cl)nc(Cl)nc21	-20%	-2%	5%	36%	2%
Cc1ccccc1C(=O)N1CCC(C(=O)N(C)CCOc2ccccc2)CC1	u	u	3%	14%	2%
CC(=O)NCCn1c(SCc2ccc(C)cc2)nc2ccccc2c1=O	21µM*	23µM*	2%	12%	-3%
O=C(CSc1nc2ccccc2nc1Cc1ccccc1)NCc1ccccc1Cl	u	u	5%	x	x
CC1=C(C(=O)N2CCN(c3cccc(C)c3C)CC2)C2(CCCCC2)OC1=O	21µM*	21µM*	2%	x	x
CCC(CO)NC1=CC(=O)CCC1 (stereo not given)	-17%	-14%	-5%	23%	14%
O=C(c1ccc2c(c1)N(Cc1cccc(Cl)c1)C(=O)c1ccccc1S2(=O)=O)N1CCN(c2cccc(C(F)(F)F)c2)CC1	u	-27%	0%	x	x
COc1ccc2oc(C(=O)Nc3nc4ccccc4[nH]3)c(C)c2c1	10µM*	21µM*	x	u	2.8µM*
COc1ccc(NC(=O)CN2CCN(Cc3ccc(F)cc3)S2(=O)=O)cc1Cl	21µM*	u	0%	x	x
COc1cccc(C(=O)Nc2ccc(-n3nncc3C(C)(C)C)cc2)c1	21µM*	u	4%	22%	3%
O=c1nc2scc(-c3ccccc3)n2c2ccccc12	-17%	-21%	1%	19%	13%
CC1CCN(CC(O)COc2ccc(F)cc2)CC1 (stereo not given)	-17%	2%	-1%	13%	4%
Cc1ccnc(NC(=O)c2ccccc2NC(=O)C(C)(C)C)c1	16µM*	18µM*	0%	-6%	-14%
Cc1ccc2cc([N+](=O)[O-])ccc2n1	-3%	1%	x	6%	-11%
COc1ccc(-c2nc3sc(CCNC(=O)c4cc(OC)c(OC)c(OC)c4)c(C)n3n2)cc1	16µM*	23µM*	0%	x	x
CC1Cc2cc(S(=O)(=O)NCc3ccccc3)ccc2N1C(=O)C1CC1 (stereo not given)	u	u	1%	7%	u
COCCn1c(SCC(=O)N2CCCC2=O)nc2sc(C)c(C)c2c1=O	-6%	10%	0%	x	x
COc1cc(/C=C2\SC(=O)N(CC(=O)Nc3cccc(C)c3)C2=O)cc([N+](=O)[O-])c1O	u	u	0%	21%	u
CCOc1ccc(N(CC(=O)NCCSCc2ccc(C)cc2)S(C)(=O)=O)cc1	u	3%	2%	23%	8%
COc1cccc(NC(=S)NNC(=O)c2c([N+](=O)[O-])c(C)nn2C)c1	u	u	7%	2.5µM*	u
Cc1cc(=O)oc(C)c1C(=O)Nc1cccc2ccccc12	-5%	-20%	0%	11%	6%
Cc1ccc2nc(N3CCOCC3)c(C=O)c(=O)n2c1	13%	2%	6%	-2%	-6%
CC(C)Sc1ccc([N+](=O)[O-])cc1C(=O)Nc1ccncc1	-18%	-4%	9%	4%	-10%
Cc1ccc(C)c(Cn2c3ccccc3c3cnn(CC(=O)NCCCc4ccccc4)c(=O)c32)c1	9.2µM*	u	-3%	x	x
CN(C)c1nc(NCc2ccccc2)nc(N/N=C/c2ccc3c(c2)OCO3)n1	16µM*	u	3%	7.9µM*	u
SMILES	TDP1 cell noCPT	TDP1 cell CPT	TDP1 inh	RORgamma inh	VP16 counter
CN(C)CCCN(C(=O)c1ccc([N+](=O)[O-])s1)c1nc2cc3c(cc2s1)OCCO3	3.3µM*	2.9µM*	8%	13µM*	u
O=C(COC(=O)c1ccc(OC(F)F)cc1)NCCNC(=O)COC(=O)c1ccc(OC(F)F)cc1	-2%	-7%	0%	-24%	-11%
Oc1ccc(CN2CCCc3ccccc32)c2cccnc12	4.6µM*	3.7µM*	9%	7.9µM*	13µM*
COc1ccccc1N(CC(=O)Nc1ccc(C)c(Cl)c1)S(=O)(=O)c1ccc(C)cc1	18µM*	21µM*	x	x	x
Clc1ccc(-c2nnc3sc(Cc4cccs4)nn23)c(Cl)c1	u	u	10%	-31%	7%
CC1=C(C(=O)OCc2ccccc2)C(c2ccccc2Cl)NC(=O)N1C (stereo not given)	u	u	4%	12%	1%
CN(C)CCN1CCN(C2CN(Cc3ccc(F)cc3)S(=O)(=O)C2)CC1 (stereo not given)	-2%	7%	x	x	x
CC(=O)c1cccc(-c2ccnc3c2CC(C(=O)NC(C)C)O3)c1 (stereo not given)	7%	9%	x	x	x
OC(Cc1ccccc1)c1ncc(-c2ccc(Cl)cc2)[nH]1 (stereo not given)	16µM*	u	x	x	x
O=C(NC1CCCC1)C1CCN(c2nccs2)CC1	-2%	-12%	4%[56.1 µM]	-11%	16%
O=C(Cc1c(Cl)cccc1Cl)N1CCN(S(=O)(=O)c2cccs2)CC1	u	21µM*	2%	x	x
Cn1cccc1C(=O)C(=O)Nc1cc(Cl)cc(Cl)c1	15µM*	16µM*	-5%	32%	-12%
N#C/C(=C\c1ccc(Br)s1)C(=O)N1CCN(c2ccccc2)CC1	-9%	-1%	8%	18%	5%
COc1ccc(OC)c(NC(=O)CSc2sc3c(O)cc(=O)[nH]c3c2C#N)c1	-1%	-1%	8%	-10%	1%
CCC(C)[C@H](NC(=O)NC1CCCc2ccccc21)C(=O)OC (stereo not given in full)	-23%	-16%	3%	24%	19%
O=C(CSc1nc2cc3ccccc3cc2[nH]1)Nc1ccc(F)cc1	23µM*	u	3%	-5%	-19%
Cc1ccccc1C(=O)c1c[nH]c(C(=O)NCc2cccs2)c1	u	u	3%	u	-4%
CSc1ncc2[nH]c(C(O)c3ccccc3)nc2n1 (stereo not given)	10µM*	9.2µM*	x	x	x
Cc1cccc(-c2ccc3[nH]c4c(c3c2)CCN2C[C@@H]([C@H](C)O)[C@@H](N(C)C(=O)Nc3ccc(F)cc3)C[C@@H]42)c1	18µM*	16µM*	x	x	x
CCC(Oc1ccccc1)C(=O)Nc1cc(C(F)(F)F)ccc1N1CCOCC1 (stereo not given)	-27%	-24%	x	x	x
Nc1ccc(S(=O)(=O)c2cc(O)c3ccccc3c2O)cc1	2.3µM*	1.5µM*	x	x	x
CN(C)c1ccc(C(=O)N(Cc2ccccc2)Cc2ccccc2)cc1	u	u	1%	u	-11%
